Inconclusive results are not listed. Calls of active or inactive are those of the source. Calls come from the whole dose curve; as a rule, active = well fitted cell-killing curve with a large enough effect in the repeat runs; inconclusive = weak or mixed curves, or effect the other way; inactive = flat fitted curve, though single readings scatter. Where a SMILES comes first, the peptide text is derived from it. [ ]: non-standard residue; d: D form. pGlu = O=C1CC[C@@H](C(=O)O)N1
% is set by controls: 0 for no effect and ±100 for the full control effect; potency is the fitted concentration of half-maximal effect.

A short description of the experiment: qHTS RealTime-Glo MT Cell Viability Assay in HepG2 cells - 40 hour (AID 1224870). Note: nearly all actives have a fitted effect of over 50% in size. The note with it: RealTime-Glo luminescence; series mostly up to 76.8 µM; activity change, negative = cytotoxic: at the top concentration. The source says: National Center for Advancing Translational Sciences [NCATS]
NIH Chemical Genomics Center [NCGC]
U.S. Environmental Protection Agency [EPA]
National Institutes of Environmental Health Sciences [NIEHS]
National Toxicology Program [NTP]
U.S. Food and Drug Administration [FDA]
Measure of cell viability is critical in the cell-base assay. Analysis of cell viability is necessary for the characterization of cell responses to cytotoxic drugs and environmental stress. A RealTime-Glo MT Cell Viability Assay to monitor cell viability in real time of continues cell culture during 40 hours of compound treatment was used to screen Tox21 10K library compounds in HepG2 cells. The RealTime-Glo MT Cell Viability Assay is a nonlytic, homogeneous, bioluminescent method to measure cell viability in real time using a simple, plate-based method. The assay involves adding NanoLuc luciferase and a cell-permeant prosubstrate to cells in culture. Viable cells reduce the proprietary prosubstrate to generate a substrate for NanoLuc luciferase. This substrate diffuses from cells into the surrounding culture medium, where it is rapidly used by the NanoLuc Enzyme to produce a luminescent signal. The signal correlates with the number of viable cells, making the assay well suited for cytotoxicity studies.
Tox21 Assay Protocol Summary:
The mixture of HepG2 cell suspension and reagents were dispensed at 600cells/6 ul/well in 1536-well tissue culture treated black solid bottom plates using a Multidrop dispenser. After the assay plates were incubated at a 37 C/5% CO2 incubator for 5 hours, 23 nL of compounds dissolved in DMSO, positive and negative controls was transferred to the assay plate by a pintool work station. The plates were incubated at 37 C for 40 hours. The luminescence intensity were measured at 0h, 8h, 16h, 24h, 32h and 40h time points using ViewLux plate reader during compound treatment.
Background: Quantitative high-throughput screening tests each substance at several concentrations.
As to `O=S(=O)(O)c1cccc(S(=O)(=O)O)c1`, the “activity change, negative = cytotoxic” value is 0.645% (inactive). In the case of `CCCCOCCOC(=O)COc1cc(Cl)c(Cl)cc1Cl`, the “activity change, negative = cytotoxic” value is -0.356% (inactive). On the same count and under the same terms, as for `CC(N)C12CC3CC(CC(C3)C1)C2` (stereo not given), the figure is 1.94% [at 35.3 µM] (inactive); as for `C[N+]12CCC(CC1)C(OC(=O)C(O)(c1ccccc1)c1ccccc1)C2` (stereo not given), 2% [at 35.3 µM] (inactive). The same measure, in the same setting: as for `CC(C)=CCC/C(C)=C/C#N`, the figure is -0.0306% (inactive). The same measure, in the same setting: next, `OCCc1ccccn1`: 0.601% (inactive); `CC(C)NNC(=O)c1ccncc1`: 0.478% [at 35.3 µM] (inactive); `CCOC(=O)CCC(=O)OCC`: -2.26% (inactive). Consider `O=C(O)CC(C(=O)O)S(=O)(=O)O` (stereo not given), for which the “activity change, negative = cytotoxic” value is 2.66% (inactive). Same read-out and setting: next, `CC(=O)c1ccccc1[N+](=O)[O-]`: 0.994% (inactive); `Cc1ccc(C(=O)Nc2ccc(S(=O)(=O)O)c3cc(S(=O)(=O)O)cc(S(=O)(=O)O)c23)cc1NC(=O)c1cccc(NC(=O)Nc2cccc(C(=O)Nc3cc(C(=O)Nc4ccc(S(=O)(=O)O)c5cc(S(=O)(=O)O)cc(S(=O)(=O)O)c45)ccc3C)c2)c1`: 3.51% [at 35.3 µM] (inactive); `C[C@@H]1C[C@H]2[C@@H]3C[C@H](F)C4=CC(=O)C(Cl)=C[C@]4(C)[C@@]3(F)[C@@H](O)C[C@]2(C)[C@@]1(O)C(=O)CO`: -3.13% [at 35.3 µM] (inactive).

For `CN(C)CCN(C)CCN(C)C`, the “activity change, negative = cytotoxic” value is 1.28% (inactive).

Consider `CCCCN(CCC(=O)OCC)C(C)=O`, for which the “activity change, negative = cytotoxic” value was 0.757% (inactive). As for `CCCC(C)C(=O)OCC` (stereo not given), the “activity change, negative = cytotoxic” value was -0.635% (inactive). For the molecule `C[N+](C)(CCOc1ccccc1)Cc1cccs1`, the Potency was 23.9 µM (active). Regarding `CCCCCCC1CCC(=O)O1` (stereo not given), the “activity change, negative = cytotoxic” value is 0.838% (inactive).

For `Nc1c2c(nc3c1CCC3)CCCC2`, the “activity change, negative = cytotoxic” value is -2.11% [at 35.3 µM] (inactive).

Take `CCCO[Si](OCCC)(OCCC)OCCC`: the “activity change, negative = cytotoxic” value is -4.14% (inactive). On the same count and under the same terms, as for `CC(C)(C#N)Nc1nc(Cl)nc(NC2CC2)n1`, the figure is -12.2% (inactive); as for `CCCCCCCCCCCCCCC(=O)O`, 1.33% (inactive). On to `O=C(c1ccccc1O)c1ccccc1O`, for which the “activity change, negative = cytotoxic” value is 0.527% (inactive). Turning to `CCC(C)(CN(C)C)OC(=O)c1ccccc1` (stereo not given), the “activity change, negative = cytotoxic” value was -0.266% [at 35.3 µM] (inactive). On the same count and under the same terms, as for `O=S(=O)(O)c1cc(O)c(O)c(S(=O)(=O)O)c1`, the figure is 2.56% (inactive). In the case of `CC(C)C(=O)OC(=O)C(C)C`, the “activity change, negative = cytotoxic” value is -0.217% (inactive). `COc1cc(-c2ccc(=O)[nH]n2)ccc1OC(F)F`: the “activity change, negative = cytotoxic” value was -2.78% [at 35.3 µM] (inactive). On to `C=CCOCC(O)CO` (stereo not given), for which the “activity change, negative = cytotoxic” value was 0.29% (inactive). The same measure, in the same setting: as for `CCCc1nn(C)c2c(=O)[nH]c(-c3cc(S(=O)(=O)N4CCN(C)CC4)ccc3OCC)nc12`, the figure is -5.34% [at 35.3 µM] (inactive).

As to `Cc1ccccc1N=C(N)N=C(N)N`, the “activity change, negative = cytotoxic” value is -0.77% (inactive). In the case of `CCCCCCCC1CCCC1=O` (stereo not given), the “activity change, negative = cytotoxic” value was 1.65% (inactive).

In the case of `FB(F)F`, the “activity change, negative = cytotoxic” value is 16% (inactive). For the molecule `O=[N+]([O-])c1cncn1CCN1CCOCC1`, the “activity change, negative = cytotoxic” value is -5.83% [at 35.3 µM] (inactive). The same measure, in the same setting: next, `O=C(O)CCCC[P+](c1ccccc1)(c1ccccc1)c1ccccc1`: -0.0569% [at 35.3 µM] (inactive); `CCC(=O)OCc1ccccc1`: 2.99% (inactive); `O=[N+]([O-])c1ccc(/C=N\O)o1`: 1.61% [at 35.3 µM] (inactive). Still for that read-out and setting: as for `C=C[Si](OC(C)=O)(OC(C)=O)OC(C)=O`, the figure is 0.124% (inactive); as for `CCNC(=O)[C@@H]1CCCN1C(=O)[C@H](CCCN=C(N)N)NC(=O)[C@H](CC(C)C)NC(=O)CNC(=O)[C@H](Cc1ccc(O)cc1)NC(=O)[C@H](CO)NC(=O)[C@H](Cc1c[nH]c2ccccc12)NC(=O)[C@H](Cc1cnc[nH]1)NC(=O)[C@@H]1CCC(=O)N1` ([pGlu]HWSYGLRP-NHEt), 0.86% [at 35.3 µM] (inactive). The same measure, in the same setting: as for `CCCCOCCOC(=O)CCCCCCCCC(=O)OCCOCCCC`, the figure is 1.98% (inactive); as for `CC(C)[C@H]1CC[C@@H](C)CC1=O`, 0.193% (inactive). `CCCCS(=O)(=O)N[C@@H](Cc1ccc(OCCCCC2CCNCC2)cc1)C(=O)O`: the “activity change, negative = cytotoxic” value is 2.83% [at 35.3 µM] (inactive).

The values are drawn from PubChem BioAssay (Tox21).
